# From PMC7862700, “An all-to-all approach to the identification of sequence-specific readers for epigenetic DNA modifications on cytosine”
# How the values were obtained:
# Assay in all cases: DAPPL (digital affinity profiling via proximity ligation, sequencing); 10 mM Tris-HCl pH 7.5, 50 mM NaCl, 1 mM DTT, 4% glycerol, room temperature, 30 min; GST-TFs on glutathione beads, 16-mer random dsDNA library, 0.1% formaldehyde crosslink after washing; high values mean tight binding
# FLI1 = molecular target: T1, FLI1 (Homo sapiens, UniProt Q01543 1-452); details: protein: recombinant; tags: N-terminal GST; dsDNA, one strand shown
# T1 sequence: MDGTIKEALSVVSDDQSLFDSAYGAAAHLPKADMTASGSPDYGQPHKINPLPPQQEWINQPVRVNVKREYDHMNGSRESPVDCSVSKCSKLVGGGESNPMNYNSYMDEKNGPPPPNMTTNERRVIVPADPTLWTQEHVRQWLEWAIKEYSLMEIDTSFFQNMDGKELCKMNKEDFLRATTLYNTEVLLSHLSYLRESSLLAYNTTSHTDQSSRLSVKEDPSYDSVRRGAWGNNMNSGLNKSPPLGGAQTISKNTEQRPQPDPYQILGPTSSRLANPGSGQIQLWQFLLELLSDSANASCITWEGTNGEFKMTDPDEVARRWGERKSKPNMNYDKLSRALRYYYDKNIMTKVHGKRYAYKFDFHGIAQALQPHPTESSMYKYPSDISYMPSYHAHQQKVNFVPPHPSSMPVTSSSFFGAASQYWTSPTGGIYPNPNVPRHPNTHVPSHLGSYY
# Procedure, shortened: (§1)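 In yeast, human transcription factors were expressed with a GST fusion, then pulled down on glutathione beads and given DNA barcodes. Pooled with a tag-only sample, they were exposed to 200 nmole of a 16-mer random double-stranded DNA library (Tris/NaCl/DTT/glycerol buffer, room temperature, 30 min), washed, crosslinked with 0.1% formaldehyde, proximity-ligated using BsaI/T4 ligase for 1 h at 37 °C, PCR-amplified and read on an Illumina NextSeq500. Each hexamer's frequency of reads for a factor, divided by the matching frequency for the tag-only sample, gives the binding signal.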
# ELK1 = molecular target: T2, ELK1 (Homo sapiens, UniProt P19419 1-428); details: protein: recombinant; tags: N-terminal GST; dsDNA, one strand shown
# T2 sequence: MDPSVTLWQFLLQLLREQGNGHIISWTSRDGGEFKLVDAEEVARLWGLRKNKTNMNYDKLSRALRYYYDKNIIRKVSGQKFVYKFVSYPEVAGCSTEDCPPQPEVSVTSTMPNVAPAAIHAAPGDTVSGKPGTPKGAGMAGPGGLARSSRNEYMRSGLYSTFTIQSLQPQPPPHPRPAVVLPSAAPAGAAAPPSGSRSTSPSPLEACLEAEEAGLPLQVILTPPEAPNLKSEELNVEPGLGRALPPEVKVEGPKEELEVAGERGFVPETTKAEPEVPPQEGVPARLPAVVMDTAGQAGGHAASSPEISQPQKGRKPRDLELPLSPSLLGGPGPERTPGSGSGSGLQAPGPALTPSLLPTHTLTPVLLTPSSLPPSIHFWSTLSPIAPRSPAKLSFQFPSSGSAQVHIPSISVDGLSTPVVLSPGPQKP
# Procedure, shortened: as §1
# GABPA = molecular target: T3, GABPA (Homo sapiens, UniProt Q06546 1-454); details: protein: recombinant; tags: N-terminal GST; dsDNA, one strand shown
# T3 sequence: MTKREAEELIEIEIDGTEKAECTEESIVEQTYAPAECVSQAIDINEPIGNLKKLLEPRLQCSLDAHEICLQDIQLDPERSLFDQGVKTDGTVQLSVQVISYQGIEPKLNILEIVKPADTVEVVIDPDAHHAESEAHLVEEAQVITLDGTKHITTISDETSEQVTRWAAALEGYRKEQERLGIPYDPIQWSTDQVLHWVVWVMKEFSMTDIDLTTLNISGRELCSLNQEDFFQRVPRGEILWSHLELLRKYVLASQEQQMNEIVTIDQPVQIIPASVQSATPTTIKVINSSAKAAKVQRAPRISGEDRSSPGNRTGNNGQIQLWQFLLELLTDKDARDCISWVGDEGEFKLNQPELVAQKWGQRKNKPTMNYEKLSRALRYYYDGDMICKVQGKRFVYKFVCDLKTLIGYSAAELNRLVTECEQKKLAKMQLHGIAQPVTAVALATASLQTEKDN
# Procedure, shortened: as §1
# ERG = molecular target: T4, ERG (Homo sapiens, UniProt P11308 1-479); details: protein: recombinant; tags: N-terminal GST; dsDNA, one strand shown
# T4 sequence: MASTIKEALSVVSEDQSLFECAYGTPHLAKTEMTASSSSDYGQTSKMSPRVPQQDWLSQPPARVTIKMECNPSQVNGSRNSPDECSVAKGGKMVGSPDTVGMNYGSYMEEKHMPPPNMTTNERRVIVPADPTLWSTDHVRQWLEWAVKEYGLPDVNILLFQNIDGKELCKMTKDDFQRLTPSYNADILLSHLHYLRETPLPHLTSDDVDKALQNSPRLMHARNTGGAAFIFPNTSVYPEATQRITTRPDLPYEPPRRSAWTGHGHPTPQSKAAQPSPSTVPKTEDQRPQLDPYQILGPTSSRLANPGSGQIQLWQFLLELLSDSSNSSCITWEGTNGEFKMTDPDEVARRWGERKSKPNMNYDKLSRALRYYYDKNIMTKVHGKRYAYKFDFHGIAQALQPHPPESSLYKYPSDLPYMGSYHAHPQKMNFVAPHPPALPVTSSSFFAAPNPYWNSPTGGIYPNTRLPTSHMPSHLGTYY
# Procedure, shortened: as §1
# ELF1 = ELF1 (Homo sapiens, UniProt P32519 1-619); details: protein: recombinant; tags: N-terminal GST; dsDNA, one strand shown
# Chain of ELF1 (P32519 whole entry): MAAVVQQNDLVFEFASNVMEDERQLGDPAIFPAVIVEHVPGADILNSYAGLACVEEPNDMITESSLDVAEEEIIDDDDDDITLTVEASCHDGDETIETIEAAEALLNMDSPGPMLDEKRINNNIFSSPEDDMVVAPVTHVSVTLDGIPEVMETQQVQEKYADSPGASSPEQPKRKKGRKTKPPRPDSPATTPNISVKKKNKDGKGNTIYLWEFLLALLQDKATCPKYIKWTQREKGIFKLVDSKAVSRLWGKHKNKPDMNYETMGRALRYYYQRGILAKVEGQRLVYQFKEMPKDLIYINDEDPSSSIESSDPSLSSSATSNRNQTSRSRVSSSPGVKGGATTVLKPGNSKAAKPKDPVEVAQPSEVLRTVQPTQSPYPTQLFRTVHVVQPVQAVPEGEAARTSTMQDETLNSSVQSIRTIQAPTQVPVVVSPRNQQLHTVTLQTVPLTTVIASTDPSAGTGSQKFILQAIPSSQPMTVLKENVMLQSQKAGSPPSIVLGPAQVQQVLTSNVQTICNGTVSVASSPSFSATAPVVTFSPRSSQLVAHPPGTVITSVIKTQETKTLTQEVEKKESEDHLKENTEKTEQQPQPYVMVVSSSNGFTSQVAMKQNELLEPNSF
# Procedure, shortened: as §1
# EHF = molecular target: T5, EHF (Homo sapiens, UniProt Q9NZC4 1-300); details: protein: recombinant; tags: N-terminal GST; dsDNA, one strand shown
# T5 sequence: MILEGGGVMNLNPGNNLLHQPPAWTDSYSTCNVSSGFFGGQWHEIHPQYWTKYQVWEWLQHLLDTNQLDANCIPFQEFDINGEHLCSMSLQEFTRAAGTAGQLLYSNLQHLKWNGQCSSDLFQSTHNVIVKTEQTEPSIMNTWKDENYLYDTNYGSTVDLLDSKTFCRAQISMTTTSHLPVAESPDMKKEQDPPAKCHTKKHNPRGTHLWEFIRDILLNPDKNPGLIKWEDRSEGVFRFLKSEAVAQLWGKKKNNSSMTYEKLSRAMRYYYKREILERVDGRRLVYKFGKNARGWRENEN
# Procedure, shortened: as §1
# SPI1 = SPI1 (Homo sapiens, UniProt P17947 1-270); details: protein: recombinant; tags: N-terminal GST; dsDNA, one strand shown
# Procedure, shortened: as §1
# SPIB = SPIB (Homo sapiens, UniProt Q01892 1-262); details: protein: recombinant; tags: N-terminal GST; dsDNA, one strand shown
# Chain of SPIB (Q01892 whole entry): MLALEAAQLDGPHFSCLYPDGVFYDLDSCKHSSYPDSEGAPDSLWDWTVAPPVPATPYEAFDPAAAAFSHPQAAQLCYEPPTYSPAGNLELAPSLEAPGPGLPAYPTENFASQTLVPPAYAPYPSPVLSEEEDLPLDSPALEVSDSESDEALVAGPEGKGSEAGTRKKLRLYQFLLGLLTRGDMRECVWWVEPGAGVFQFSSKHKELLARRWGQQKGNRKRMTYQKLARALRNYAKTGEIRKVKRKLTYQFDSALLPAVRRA
# Procedure, shortened: as §1
# ELK3 = molecular target: T6, ELK3 (Homo sapiens, UniProt P41970 1-407); details: protein: recombinant; tags: N-terminal GST; dsDNA, one strand shown
# T6 sequence: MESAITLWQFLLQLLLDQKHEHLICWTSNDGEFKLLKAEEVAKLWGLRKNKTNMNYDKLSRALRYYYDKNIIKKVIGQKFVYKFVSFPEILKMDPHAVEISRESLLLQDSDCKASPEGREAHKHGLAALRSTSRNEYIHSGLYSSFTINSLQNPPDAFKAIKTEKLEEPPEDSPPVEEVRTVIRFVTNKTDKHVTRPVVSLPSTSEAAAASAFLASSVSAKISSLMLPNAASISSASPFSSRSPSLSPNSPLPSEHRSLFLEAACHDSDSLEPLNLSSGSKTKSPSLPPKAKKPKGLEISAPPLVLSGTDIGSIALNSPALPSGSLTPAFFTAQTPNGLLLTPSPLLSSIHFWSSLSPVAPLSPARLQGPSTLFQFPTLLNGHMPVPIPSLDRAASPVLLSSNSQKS
# Procedure, shortened: as §1
# FEV = molecular target: T7, FEV (Homo sapiens, UniProt Q99581 1-238); details: protein: recombinant; tags: N-terminal GST; dsDNA, one strand shown
# T7 sequence: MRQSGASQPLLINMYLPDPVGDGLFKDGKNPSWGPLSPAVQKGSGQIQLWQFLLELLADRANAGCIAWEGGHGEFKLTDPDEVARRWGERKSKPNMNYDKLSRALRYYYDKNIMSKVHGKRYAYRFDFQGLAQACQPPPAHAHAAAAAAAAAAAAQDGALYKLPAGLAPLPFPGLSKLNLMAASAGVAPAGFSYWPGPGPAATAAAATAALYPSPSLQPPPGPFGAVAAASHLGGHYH
# Procedure, shortened: as §1
# ETV5 = ETV5 (Homo sapiens, UniProt P41161 1-510); details: protein: recombinant; tags: N-terminal GST; dsDNA, one strand shown
# Chain of ETV5 (P41161 whole entry): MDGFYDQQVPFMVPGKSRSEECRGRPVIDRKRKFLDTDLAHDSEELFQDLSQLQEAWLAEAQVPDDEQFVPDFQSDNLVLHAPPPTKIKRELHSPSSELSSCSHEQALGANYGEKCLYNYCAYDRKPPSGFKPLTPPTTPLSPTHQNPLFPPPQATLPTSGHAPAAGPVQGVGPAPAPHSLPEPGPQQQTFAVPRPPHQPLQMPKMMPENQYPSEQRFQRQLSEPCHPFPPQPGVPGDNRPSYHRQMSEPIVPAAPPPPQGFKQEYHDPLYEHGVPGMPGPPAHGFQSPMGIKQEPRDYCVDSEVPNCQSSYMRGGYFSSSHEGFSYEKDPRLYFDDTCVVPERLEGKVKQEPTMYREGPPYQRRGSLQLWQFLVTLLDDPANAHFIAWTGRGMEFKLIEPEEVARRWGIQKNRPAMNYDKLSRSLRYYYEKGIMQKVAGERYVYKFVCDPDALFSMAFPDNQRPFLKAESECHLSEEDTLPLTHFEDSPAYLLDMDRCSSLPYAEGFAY
# Procedure, shortened: as §1
# HSF1 = HSF1 (Homo sapiens, UniProt Q00613 1-529); details: protein: recombinant; tags: N-terminal GST; chain copies: 3; dsDNA, one strand shown
# Chain of HSF1 (Q00613 whole entry): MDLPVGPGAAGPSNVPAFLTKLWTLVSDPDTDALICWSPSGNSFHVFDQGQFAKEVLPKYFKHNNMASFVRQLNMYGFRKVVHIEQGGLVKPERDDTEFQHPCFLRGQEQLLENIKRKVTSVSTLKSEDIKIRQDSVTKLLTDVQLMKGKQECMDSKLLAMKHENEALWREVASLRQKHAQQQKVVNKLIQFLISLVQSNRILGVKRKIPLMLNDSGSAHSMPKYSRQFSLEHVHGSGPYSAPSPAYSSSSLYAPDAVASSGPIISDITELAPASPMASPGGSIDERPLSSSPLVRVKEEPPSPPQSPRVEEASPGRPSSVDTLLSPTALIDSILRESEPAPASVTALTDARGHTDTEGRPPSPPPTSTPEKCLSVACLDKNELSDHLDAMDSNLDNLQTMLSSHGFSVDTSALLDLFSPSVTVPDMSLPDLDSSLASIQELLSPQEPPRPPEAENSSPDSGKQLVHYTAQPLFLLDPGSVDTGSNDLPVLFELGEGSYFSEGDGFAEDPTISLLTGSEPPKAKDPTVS
# Procedure, shortened: as §1
# SPIC = molecular target: T8, SPIC (Homo sapiens, UniProt Q8N5J4 1-248); details: protein: recombinant; tags: N-terminal GST; dsDNA, one strand shown
# T8 sequence: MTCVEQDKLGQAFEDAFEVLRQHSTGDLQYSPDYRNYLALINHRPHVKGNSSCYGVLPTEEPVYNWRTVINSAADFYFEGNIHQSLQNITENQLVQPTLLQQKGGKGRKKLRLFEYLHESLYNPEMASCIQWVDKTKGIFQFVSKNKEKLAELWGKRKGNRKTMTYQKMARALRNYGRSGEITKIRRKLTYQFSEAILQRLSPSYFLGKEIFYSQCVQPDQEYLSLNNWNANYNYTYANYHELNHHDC
# Procedure, shortened: as §1
# ELF4 = ELF4 (Homo sapiens, UniProt Q99607 1-663); details: protein: recombinant; tags: N-terminal GST; dsDNA, one strand shown
# Chain of ELF4 (Q99607 whole entry): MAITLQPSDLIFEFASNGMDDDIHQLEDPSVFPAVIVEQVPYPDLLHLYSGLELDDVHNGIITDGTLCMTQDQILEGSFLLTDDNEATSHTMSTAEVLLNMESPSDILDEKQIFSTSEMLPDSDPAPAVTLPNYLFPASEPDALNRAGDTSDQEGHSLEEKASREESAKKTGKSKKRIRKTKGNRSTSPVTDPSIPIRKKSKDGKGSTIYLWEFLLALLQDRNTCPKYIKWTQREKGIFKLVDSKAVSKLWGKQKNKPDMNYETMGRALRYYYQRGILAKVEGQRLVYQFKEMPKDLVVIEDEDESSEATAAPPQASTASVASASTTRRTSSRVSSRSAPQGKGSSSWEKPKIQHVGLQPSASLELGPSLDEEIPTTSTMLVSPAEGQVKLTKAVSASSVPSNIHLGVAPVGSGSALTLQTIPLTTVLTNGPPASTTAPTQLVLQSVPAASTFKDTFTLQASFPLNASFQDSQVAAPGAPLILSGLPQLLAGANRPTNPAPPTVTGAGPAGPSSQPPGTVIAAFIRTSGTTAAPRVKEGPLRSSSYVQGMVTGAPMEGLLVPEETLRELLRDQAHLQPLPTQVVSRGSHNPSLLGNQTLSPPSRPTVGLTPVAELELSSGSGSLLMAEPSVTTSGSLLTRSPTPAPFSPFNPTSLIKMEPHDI
# Procedure, shortened: as §1
# ELK4 = molecular target: T9, ELK4 (Homo sapiens, UniProt P28324-2 1-405); details: protein: recombinant; tags: N-terminal GST; dsDNA, one strand shown
# T9 sequence: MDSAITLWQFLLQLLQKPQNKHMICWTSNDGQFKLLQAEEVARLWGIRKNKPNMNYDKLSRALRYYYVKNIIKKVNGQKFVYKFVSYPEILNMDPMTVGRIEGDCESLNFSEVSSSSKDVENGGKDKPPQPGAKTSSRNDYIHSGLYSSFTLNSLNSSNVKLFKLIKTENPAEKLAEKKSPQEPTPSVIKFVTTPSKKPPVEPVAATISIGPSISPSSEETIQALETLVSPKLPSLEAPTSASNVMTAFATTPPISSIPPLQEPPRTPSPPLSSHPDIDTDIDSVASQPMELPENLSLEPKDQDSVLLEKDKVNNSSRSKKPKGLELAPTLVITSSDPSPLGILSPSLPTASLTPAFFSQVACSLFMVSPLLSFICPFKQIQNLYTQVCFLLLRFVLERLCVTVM
# Procedure, shortened: as §1
# ETV2 = molecular target: T10, ETV2 (Homo sapiens, UniProt O00321 1-342); details: protein: recombinant; tags: N-terminal GST; dsDNA, one strand shown
# T10 sequence: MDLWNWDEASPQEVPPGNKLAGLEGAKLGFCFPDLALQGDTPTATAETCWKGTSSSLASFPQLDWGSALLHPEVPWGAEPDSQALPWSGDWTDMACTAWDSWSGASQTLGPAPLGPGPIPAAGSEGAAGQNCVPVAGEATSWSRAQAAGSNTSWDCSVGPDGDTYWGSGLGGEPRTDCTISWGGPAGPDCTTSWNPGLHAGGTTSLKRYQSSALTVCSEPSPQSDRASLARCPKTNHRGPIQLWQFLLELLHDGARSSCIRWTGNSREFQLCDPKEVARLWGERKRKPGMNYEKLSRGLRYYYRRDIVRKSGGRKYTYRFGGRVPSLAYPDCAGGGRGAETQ
# Procedure, shortened: as §1
# ELF3 = molecular target: T11, ELF3 (Homo sapiens, UniProt P78545 1-371); details: protein: recombinant; tags: N-terminal GST; dsDNA, one strand shown
# T11 sequence: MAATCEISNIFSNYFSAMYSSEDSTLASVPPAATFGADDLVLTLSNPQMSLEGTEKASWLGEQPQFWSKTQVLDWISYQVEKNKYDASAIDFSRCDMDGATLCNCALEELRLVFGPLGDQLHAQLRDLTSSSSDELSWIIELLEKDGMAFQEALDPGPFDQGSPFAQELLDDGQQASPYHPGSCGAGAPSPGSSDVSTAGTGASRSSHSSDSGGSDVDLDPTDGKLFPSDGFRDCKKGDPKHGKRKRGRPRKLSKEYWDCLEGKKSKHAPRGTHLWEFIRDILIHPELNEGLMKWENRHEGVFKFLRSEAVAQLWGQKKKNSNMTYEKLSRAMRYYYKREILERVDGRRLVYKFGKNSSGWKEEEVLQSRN
# Procedure, shortened: as §1
# CRX = CRX (Homo sapiens, UniProt O43186 1-299); details: protein: recombinant; tags: N-terminal GST; dsDNA, one strand shown
# Chain of CRX (O43186 whole entry): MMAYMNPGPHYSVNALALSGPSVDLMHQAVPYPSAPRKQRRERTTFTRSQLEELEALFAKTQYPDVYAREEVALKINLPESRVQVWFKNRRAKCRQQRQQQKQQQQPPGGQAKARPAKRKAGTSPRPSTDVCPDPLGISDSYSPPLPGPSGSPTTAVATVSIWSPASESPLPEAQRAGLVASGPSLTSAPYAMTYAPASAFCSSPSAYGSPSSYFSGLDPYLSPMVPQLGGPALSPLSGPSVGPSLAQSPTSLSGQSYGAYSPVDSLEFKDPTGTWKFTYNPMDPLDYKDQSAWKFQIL
# Procedure, shortened: as §1
# ETV1 = ETV1 (Homo sapiens, UniProt P50549 1-477); details: protein: recombinant; tags: N-terminal GST; dsDNA, one strand shown
# Chain of ETV1 (P50549 whole entry): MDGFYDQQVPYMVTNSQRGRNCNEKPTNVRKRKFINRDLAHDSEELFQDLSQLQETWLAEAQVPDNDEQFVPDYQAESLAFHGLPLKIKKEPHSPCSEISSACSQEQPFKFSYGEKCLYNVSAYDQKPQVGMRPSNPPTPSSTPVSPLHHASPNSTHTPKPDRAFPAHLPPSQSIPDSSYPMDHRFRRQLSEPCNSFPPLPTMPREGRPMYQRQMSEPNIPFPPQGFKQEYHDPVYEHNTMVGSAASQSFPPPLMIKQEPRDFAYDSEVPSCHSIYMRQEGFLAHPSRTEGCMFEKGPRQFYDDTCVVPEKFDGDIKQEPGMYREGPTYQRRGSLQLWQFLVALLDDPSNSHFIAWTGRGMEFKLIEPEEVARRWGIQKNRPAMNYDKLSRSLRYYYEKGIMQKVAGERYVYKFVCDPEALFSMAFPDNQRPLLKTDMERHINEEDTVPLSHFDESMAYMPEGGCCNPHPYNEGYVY
# Procedure, shortened: as §1
sequence,measurement,setting,value
TCCTCA,binding signal,FLI1,"1.53 fold enrichment (6-mer frequency, TF over GST control)"
same,binding signal,ELK1,"1.47 fold enrichment (6-mer frequency, TF over GST control)"
same,binding signal,GABPA,"1.6 fold enrichment (6-mer frequency, TF over GST control)"
same,binding signal,ERG,"1.51 fold enrichment (6-mer frequency, TF over GST control)"
same,binding signal,ELF1,"1.49 fold enrichment (6-mer frequency, TF over GST control)"
same,binding signal,EHF,"1.65 fold enrichment (6-mer frequency, TF over GST control)"
same,binding signal,SPI1,"2.25 fold enrichment (6-mer frequency, TF over GST control)"
same,binding signal,SPIB,"1.6 fold enrichment (6-mer frequency, TF over GST control)"
same,binding signal,ELK3,"1.55 fold enrichment (6-mer frequency, TF over GST control)"
same,binding signal,FEV,"1.52 fold enrichment (6-mer frequency, TF over GST control)"
same,binding signal,ETV5,"1.52 fold enrichment (6-mer frequency, TF over GST control)"
same,binding signal,HSF1,"1.2 fold enrichment (6-mer frequency, TF over GST control)"
same,binding signal,SPIC,"1.63 fold enrichment (6-mer frequency, TF over GST control)"
same,binding signal,ELF4,"1.57 fold enrichment (6-mer frequency, TF over GST control)"
same,binding signal,ELK4,"1.67 fold enrichment (6-mer frequency, TF over GST control)"
same,binding signal,ETV2,"1.66 fold enrichment (6-mer frequency, TF over GST control)"
same,binding signal,ELF3,"1.44 fold enrichment (6-mer frequency, TF over GST control)"
same,binding signal,CRX,"1.4 fold enrichment (6-mer frequency, TF over GST control)"
same,binding signal,ETV1,"1.48 fold enrichment (6-mer frequency, TF over GST control)"
